Our source for the outcome and AC50 values is PubChem BioAssay (EPA / NIEHS).

Read-out in test [1]: E-selectin (Homo sapiens) (UniProt P16581)
Description: BSK_SAg_Eselectin: BioMAP Diversity Plus: SAg Assay for Eselectin Biomarker Activity (AID 2283091). To be noted: primary human HUVEC with PBMC; actives raise or lower the signal. In short, it runs like this:
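Human umbilical vein endothelial cells co-cultured with peripheral blood mononuclear cells, SAg system. E-selectin is measured by ELISA 24 h after dosing and fitted bidirectionally against DMSO. Cytotoxicity is checked by SRB staining of parallel cultures.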

Read-out in test [2]: Monokine induced gamma interferon (MIG), CXCL9 (gene 4283)
As to the kind of experiment: BSK_SAg_MIG: BioMAP Diversity Plus: SAg Assay for Monokine induced gamma interferon (MIG) Biomarker Activity (AID 2283092). To be noted: primary human HUVEC with PBMC; actives raise or lower the signal. The procedure, abridged: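 Endothelial cells and PBMC were co-cultured, exposed to test chemicals, and sampled 24 h later. MIG was measured by ELISA, and responses were fitted in both directions relative to DMSO.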

The nature of test [3]: BSK_SAg_PBMCCytotoxicity: PBMC Cytotoxicity Assessment in the BioMAP Diversity Plus: SAg Assay (AID 2283093).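 Further: PBMC viability measured as Alamar Blue reduction fluorescence at 546/580 nm; fitted both ways against DMSO so a hit may be loss or gain of signal.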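 On AC50: PBMC superantigen activated with SEB plus TSST-1 one hour after compound addition.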 The settings on record: primary human HUVEC with PBMC. In short, it runs like this: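 Alamar Blue reduction (6 h, ex/em 546/580 nm) read after 90 h culture of PBMC pre-dosed 1 h then stimulated with SEB plus TSST-1, 20 ng/mL each. Gain or loss of signal fitted relative to DMSO.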

Read-out in test [4]: Interleukin-8 (IL8), CXCL8 (gene 3576)
As to the kind of experiment: BSK_SAg_IL8: BioMAP Diversity Plus: SAg Assay for Interleukin-8 (IL8) Biomarker Activity (AID 2283094). To be noted: primary human HUVEC with PBMC; actives raise or lower the signal. In short, it runs like this:
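HUVEC/PBMC co-culture, 24 h post-dose; IL-8 by ELISA. Gain or loss of signal fitted bidirectionally vs DMSO baseline.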

Test [5] is described as follows: BSK_SAg_Proliferation: Cell Proliferation Assessment in the BioMAP Diversity Plus: SAg Assay (AID 2283095).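 Further: relative cell number as total protein by SRB absorbance in sub-confluent culture.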 The settings on record: primary human HUVEC with PBMC. The procedure, abridged: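 HUVEC/PBMC co-culture, 96-well. TCA-fixed (10%), 0.1% SRB stain, A560 at 96 h. Protein content used as viability readout; bidirectional fitting vs DMSO control.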
Test [6] can be described thus: BSK_SAg_SRB: Viability Assessment in the BioMAP Diversity Plus: SAg Assay (AID 2283096).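 Further: cells read one day after compound addition; hits may be either gain or loss of signal compared with DMSO.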 The settings on record: primary human HUVEC with PBMC. The procedure, abridged: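 SRB absorbance at 560 nm served as the viability read-out. Cells (HUVEC plus peripheral blood mononuclear cells) were TCA-fixed and stained 24 h post-dosing; activity fitted in both directions against DMSO controls.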

Test [7] concerns the target human CYP2A6, CYP2A6 (gene 1548) (UniProt P11509). As to the kind of experiment: NVS_ADME_hCYP2A6: NovaScreen (NVS) CYP450-related Enzyme Activity (ADME) Assay for human CYP2A6 (AID 2283099; active means hit-call score of the fitted dose curve at least 0.9, where 1 is the maximum). The procedure, abridged:
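Recombinant human CYP2A6 expressed in insect cells, cell-free; fluorogenic substrate turnover read by fluorescence intensity 0.5 h after dosing. Primary screen 10 uM in duplicate, then concentration-response up to 20 uM; acetonitrile as negative control.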

Test [8] addresses human CYP2B6, CYP2B6 (gene 1555) (UniProt P20813). As to the kind of experiment: NVS_ADME_hCYP2B6: NovaScreen (NVS) CYP450-related Enzyme Activity (ADME) Assay for human CYP2B6 (AID 2283101; active means hit-call score of the fitted dose curve at least 0.9, where 1 is the maximum). In short, it runs like this: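 Cell-free recombinant enzyme assay with a fluorogenic substrate; fluorescence intensity read 1 hour after dosing. Loss of signal relative to acetonitrile negative control indicates inhibition. Primary screen run in duplicate at 10 uM, actives then tested in concentration series.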

Test [9] deals with human CYP1A2, CYP1A2 (gene 1544) (UniProt P05177). As to the kind of experiment: NVS_ADME_hCYP1A2: NovaScreen (NVS) CYP450-related Enzyme Activity (ADME) Assay for human CYP1A2 (AID 2283102; active means hit-call score of the fitted dose curve at least 0.9, where 1 is the maximum;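 on AC50: potency for inhibition since loss of fluorescence marks reduced CYP1A2 activity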). The procedure, abridged: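 Recombinant human CYP1A2 from insect cells, cell-free, fluorogenic substrate; read 0.5 h after dosing with loss of fluorescence signal indicating inhibition. Primary screen in duplicate at 10 uM, acetonitrile as negative control.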
Sequence of human CYP1A2, CYP1A2 (gene 1544) (P05177 whole entry, looked up): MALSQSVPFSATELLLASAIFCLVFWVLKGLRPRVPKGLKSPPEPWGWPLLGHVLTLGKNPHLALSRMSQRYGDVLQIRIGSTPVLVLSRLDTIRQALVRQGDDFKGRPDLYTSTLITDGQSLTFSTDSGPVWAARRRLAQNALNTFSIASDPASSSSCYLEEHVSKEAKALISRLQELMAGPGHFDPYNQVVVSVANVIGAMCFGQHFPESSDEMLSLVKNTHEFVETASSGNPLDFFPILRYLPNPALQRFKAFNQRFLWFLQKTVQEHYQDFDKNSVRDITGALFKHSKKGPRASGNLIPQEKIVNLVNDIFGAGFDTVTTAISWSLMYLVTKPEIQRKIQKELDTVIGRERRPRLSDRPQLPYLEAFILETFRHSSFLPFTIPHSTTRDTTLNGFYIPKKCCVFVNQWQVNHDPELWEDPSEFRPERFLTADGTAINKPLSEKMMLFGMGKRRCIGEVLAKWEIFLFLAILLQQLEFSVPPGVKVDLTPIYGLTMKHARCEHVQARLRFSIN

In test [10] the target is Cytochrome P450 3A4 (Homo sapiens) (UniProt P08684). As to the kind of experiment: NVS_ADME_hCYP3A4: NovaScreen (NVS) CYP450-related Enzyme Activity (ADME) Assay for human CYP3A4 (AID 2283110; active means hit-call score of the fitted dose curve at least 0.9, where 1 is the maximum). In short, it runs like this: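 Compounds screened in duplicate at 10 uM, with follow-up concentration-response for actives, against insect-cell-expressed recombinant enzyme. Activity read by fluorescence 0.33 h after dosing; loss of signal versus acetonitrile control indicates inhibition.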
Sequence of Cytochrome P450 3A4 (Homo sapiens) (P08684 whole entry, looked up): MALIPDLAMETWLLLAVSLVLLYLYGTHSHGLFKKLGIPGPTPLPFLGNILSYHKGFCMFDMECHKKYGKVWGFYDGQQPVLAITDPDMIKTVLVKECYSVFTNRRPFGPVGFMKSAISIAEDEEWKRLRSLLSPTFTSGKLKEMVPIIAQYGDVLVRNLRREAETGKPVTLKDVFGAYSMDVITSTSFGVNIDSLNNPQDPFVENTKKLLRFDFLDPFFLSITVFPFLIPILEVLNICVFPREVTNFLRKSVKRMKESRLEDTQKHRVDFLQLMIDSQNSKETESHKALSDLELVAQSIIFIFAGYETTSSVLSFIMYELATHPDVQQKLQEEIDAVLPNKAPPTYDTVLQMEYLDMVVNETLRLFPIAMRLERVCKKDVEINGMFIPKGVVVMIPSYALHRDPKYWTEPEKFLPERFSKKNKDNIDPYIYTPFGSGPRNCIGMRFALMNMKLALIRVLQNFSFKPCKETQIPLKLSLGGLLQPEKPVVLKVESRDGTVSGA

Test [11] concerns the target Cytochrome P450 2C19 (Homo sapiens) (UniProt P33261). Description: NVS_ADME_hCYP2C19: NovaScreen (NVS) CYP450-related Enzyme Activity (ADME) Assay for human CYP2C19 (AID 2283113; active means hit-call score of the fitted dose curve at least 0.9, where 1 is the maximum;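 further: potency for inhibition seen as loss of fluorescent signal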). In short, it runs like this:
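Cell-free recombinant human CYP2C19 from insect cells, fluorescent substrate; activity read by fluorescence intensity 1 h after dosing. Primary screen in duplicate at 10 uM; actives retested in concentration series. Signal loss versus acetonitrile negative control.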

The target of test [12] is human CYP2D6, CYP2D6 (gene 1565) (UniProt P10635). As to the kind of experiment: NVS_ADME_hCYP2D6: NovaScreen (NVS) CYP450-related Enzyme Activity (ADME) Assay for human CYP2D6 (AID 2283107; active means hit-call score of the fitted dose curve at least 0.9, where 1 is the maximum). In short, it runs like this:
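Cell-free assay using recombinant human CYP2D6 expressed in insect cells, with a fluorogenic substrate read after 1 h. Primary screen in duplicate at 10 uM; actives followed up in concentration series. Loss of signal fitted relative to acetonitrile.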

Test [13] has as its target human CYP2C9, CYP2C9 (gene 1559) (UniProt P11712). Description: NVS_ADME_hCYP2C9: NovaScreen (NVS) CYP450-related Enzyme Activity (ADME) Assay for human CYP2C9 (AID 2283108; active means hit-call score of the fitted dose curve at least 0.9, where 1 is the maximum). The procedure, abridged:
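Fluorescence readout of CYP2C9 activity (SF9-expressed human enzyme) at 0.75 h. The primary screen used 10 uM in duplicate, with concentration-response follow-up for actives; acetonitrile was the negative control.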

For test [14], the target named is human CYP1A1, CYP1A1 (gene 1543) (UniProt P04798). As to the kind of experiment: NVS_ADME_hCYP1A1: NovaScreen (NVS) CYP450-related Enzyme Activity (ADME) Assay for human CYP1A1 (AID 2283100; active means hit-call score of the fitted dose curve at least 0.9, where 1 is the maximum). In short, it runs like this: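 Recombinant CYP1A1 with a fluorogenic substrate, cell-free, read 1 h after dosing; acetonitrile as negative control. Single-concentration screen at 10 uM in duplicate, then concentration-response up to 20 uM for chemicals meeting ~30% inhibition threshold.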
Sequence of human CYP1A1, CYP1A1 (gene 1543) (P04798 whole entry, looked up): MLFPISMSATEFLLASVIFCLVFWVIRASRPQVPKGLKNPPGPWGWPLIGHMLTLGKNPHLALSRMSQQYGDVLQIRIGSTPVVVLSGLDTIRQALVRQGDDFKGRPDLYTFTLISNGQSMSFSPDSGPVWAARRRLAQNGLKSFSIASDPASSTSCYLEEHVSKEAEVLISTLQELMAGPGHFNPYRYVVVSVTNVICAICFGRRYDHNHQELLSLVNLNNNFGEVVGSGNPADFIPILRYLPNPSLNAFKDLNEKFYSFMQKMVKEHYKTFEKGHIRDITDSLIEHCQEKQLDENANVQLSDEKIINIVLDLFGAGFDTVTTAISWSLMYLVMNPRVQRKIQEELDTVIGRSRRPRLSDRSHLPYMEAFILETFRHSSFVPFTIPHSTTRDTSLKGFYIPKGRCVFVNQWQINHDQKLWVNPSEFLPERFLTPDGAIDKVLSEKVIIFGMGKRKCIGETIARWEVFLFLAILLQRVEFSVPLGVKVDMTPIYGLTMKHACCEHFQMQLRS

Results filed as inconclusive are left out. Calls of active or inactive are those of the source. How the source made its calls, unless noted: active means hit-call score of the fitted dose curve at least 0.9, where 1 is the maximum; inactive means score below 0.9.

Sequence of E-selectin (Homo sapiens) (P16581 whole entry, looked up): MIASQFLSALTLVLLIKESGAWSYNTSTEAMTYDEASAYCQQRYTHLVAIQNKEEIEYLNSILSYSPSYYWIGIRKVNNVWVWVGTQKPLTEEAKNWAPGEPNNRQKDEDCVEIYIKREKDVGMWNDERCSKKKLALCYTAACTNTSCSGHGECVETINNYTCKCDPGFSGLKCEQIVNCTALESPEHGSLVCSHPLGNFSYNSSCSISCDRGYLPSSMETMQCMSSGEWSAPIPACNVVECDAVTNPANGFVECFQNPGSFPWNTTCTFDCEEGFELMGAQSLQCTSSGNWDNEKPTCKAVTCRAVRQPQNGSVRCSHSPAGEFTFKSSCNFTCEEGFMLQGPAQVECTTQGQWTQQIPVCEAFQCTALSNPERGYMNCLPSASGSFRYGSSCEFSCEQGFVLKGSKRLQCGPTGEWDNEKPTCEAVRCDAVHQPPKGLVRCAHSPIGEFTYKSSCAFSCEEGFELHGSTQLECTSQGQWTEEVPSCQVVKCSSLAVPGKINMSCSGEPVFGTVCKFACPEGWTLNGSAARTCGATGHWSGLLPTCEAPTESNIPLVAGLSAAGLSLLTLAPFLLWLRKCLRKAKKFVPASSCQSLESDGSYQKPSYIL
Sequence of human CYP2D6, CYP2D6 (gene 1565) (P10635 whole entry, looked up): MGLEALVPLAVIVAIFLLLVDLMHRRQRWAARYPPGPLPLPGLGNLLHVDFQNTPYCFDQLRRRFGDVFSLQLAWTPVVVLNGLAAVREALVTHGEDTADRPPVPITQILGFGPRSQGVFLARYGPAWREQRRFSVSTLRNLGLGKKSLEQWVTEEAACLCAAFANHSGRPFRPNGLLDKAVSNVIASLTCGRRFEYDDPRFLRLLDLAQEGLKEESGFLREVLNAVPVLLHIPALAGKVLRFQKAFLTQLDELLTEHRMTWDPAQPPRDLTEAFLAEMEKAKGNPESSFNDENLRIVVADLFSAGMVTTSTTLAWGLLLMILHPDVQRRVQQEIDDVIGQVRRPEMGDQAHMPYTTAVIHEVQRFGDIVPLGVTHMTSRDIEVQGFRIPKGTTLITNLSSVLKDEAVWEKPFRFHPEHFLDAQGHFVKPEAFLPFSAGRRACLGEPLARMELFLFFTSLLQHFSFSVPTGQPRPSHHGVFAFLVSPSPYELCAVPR
Sequence of human CYP2B6, CYP2B6 (gene 1555) (P20813 whole entry, looked up): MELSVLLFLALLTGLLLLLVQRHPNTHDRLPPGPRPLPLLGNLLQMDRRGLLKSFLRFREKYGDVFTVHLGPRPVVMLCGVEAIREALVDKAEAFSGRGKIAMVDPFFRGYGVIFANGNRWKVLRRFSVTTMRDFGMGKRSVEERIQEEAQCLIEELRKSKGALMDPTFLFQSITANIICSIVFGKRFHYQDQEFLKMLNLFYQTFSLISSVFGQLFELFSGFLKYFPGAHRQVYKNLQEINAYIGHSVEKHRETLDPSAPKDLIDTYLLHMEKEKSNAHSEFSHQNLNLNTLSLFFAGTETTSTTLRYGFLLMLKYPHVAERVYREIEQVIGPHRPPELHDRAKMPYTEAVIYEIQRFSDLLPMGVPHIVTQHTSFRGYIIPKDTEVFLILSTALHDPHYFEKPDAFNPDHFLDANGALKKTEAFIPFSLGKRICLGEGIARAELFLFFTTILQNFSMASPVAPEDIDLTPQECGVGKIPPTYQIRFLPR
Sequence of human CYP2C9, CYP2C9 (gene 1559) (P11712 whole entry, looked up): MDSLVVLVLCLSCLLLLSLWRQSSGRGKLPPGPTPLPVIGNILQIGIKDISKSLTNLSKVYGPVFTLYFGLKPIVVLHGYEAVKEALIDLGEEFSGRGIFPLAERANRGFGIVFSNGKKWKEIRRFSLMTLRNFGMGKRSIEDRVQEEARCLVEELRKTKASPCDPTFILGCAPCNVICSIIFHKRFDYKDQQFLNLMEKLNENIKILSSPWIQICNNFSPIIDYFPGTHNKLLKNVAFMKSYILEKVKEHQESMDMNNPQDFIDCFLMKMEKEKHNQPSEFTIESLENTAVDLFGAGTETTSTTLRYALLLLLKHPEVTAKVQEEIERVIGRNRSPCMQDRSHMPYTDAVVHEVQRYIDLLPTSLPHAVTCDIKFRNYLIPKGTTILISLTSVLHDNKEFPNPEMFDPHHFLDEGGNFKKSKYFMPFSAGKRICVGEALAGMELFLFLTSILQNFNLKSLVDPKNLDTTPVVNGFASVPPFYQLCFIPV
Sequence of human CYP2A6, CYP2A6 (gene 1548) (P11509 whole entry, looked up): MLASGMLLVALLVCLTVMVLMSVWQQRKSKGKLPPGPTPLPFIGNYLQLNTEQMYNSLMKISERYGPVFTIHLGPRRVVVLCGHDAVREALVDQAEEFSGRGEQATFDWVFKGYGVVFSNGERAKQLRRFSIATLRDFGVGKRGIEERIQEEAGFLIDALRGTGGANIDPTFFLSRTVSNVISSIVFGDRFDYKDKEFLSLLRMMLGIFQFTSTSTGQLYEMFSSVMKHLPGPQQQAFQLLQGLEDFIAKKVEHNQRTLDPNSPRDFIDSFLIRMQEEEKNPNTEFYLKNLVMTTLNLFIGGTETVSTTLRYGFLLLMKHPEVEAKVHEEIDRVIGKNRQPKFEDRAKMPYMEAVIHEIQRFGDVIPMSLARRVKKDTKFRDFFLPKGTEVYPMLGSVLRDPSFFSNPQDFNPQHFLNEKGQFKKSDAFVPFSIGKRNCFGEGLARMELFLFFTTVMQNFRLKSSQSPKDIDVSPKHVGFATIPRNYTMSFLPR

Consider `CC(=O)OCCOCCOCCOC(C)=O`, for which the result in [1], in test [2], in [3], in [4], in [5] and in test [6] was inactive.
For `Cc1ccc(Cl)cc1`, the outcome in test [1], in test [2], in [3], in test [4], in [5] and in [6] was inactive.
With `Cc1ccc(C)c(O)c1C`, the result in test [1], in [2], in test [3], in test [4], in test [5] and in [6] was inactive. Moreover, in [7], the compound was classed as inactive.
Consider `C=CCOC(=O)c1ccccc1C(=O)OCC=C`, for which the outcome in [1], in [2], in test [3], in [4], in [5] and in test [6] was inactive. The AC50 in test [8] is 7.79 µM (active); in test [9], 3.03 µM (active); in test [10], 6.19 µM (active); in [11], 2.99 µM (active).
On to `Oc1ccc2c(c1)OC[C@@H](N1CCC(O)(c3ccc(F)cc3)CC1)[C@H]2O`, for which the result in [1], in [2], in test [3], in [4], in test [5] and in test [6] was inactive. For the same compound, the call in test [9] and in [12] was inactive. The AC50 in test [8] was 6.22 µM (active); in test [11] it was 7.71 µM (active).
`CCOC(=O)CCC(=O)OCC`: the result in test [1], in test [2], in test [3], in test [4], in test [5] and in [6] was inactive. Further, the result in test [8], in [9], in test [12] and in test [13] was inactive. Also, the AC50 in test [11] was 15.4 µM (active).
Take `Cc1ccc(C(C)C)c(O)c1`: the outcome in test [1], in test [2], in [3], in [4], in test [5] and in [6] was inactive.
Turning to `CC(=O)Oc1ccccc1C(=O)O`, the result in test [1], in [2], in test [3], in test [4], in [5] and in test [6] was inactive.
With `CCOc1ccc2c(c1)C(C)=CC(C)(C)N2`, the outcome in test [1], in test [2], in test [4], in [6], in test [14] and in test [9] was inactive. Besides, the AC50 is 10.1 µM (active) in test [3]; 24.8 µM (active) in test [5]; 11.6 µM (active) in test [8]; 3.51 µM (active) in test [12]; 10 µM (active) in test [13].
